This is a sample that favours compounds with a hit; in the whole collection about 17% have one here.
ClpP mod: qHTS Assay for Activators of ClpP | purified B. subtilis ClpP, FRET peptide cleavage, 20 min | Potency, µM (titrated, usually from 57.5 µM) | 340,000 tested, 1.9% active | AID 651965, 2013 | ATP-dependent Clp protease proteolytic subunit (Bacillus subtilis (strain 168)), P80244; active = well fitted falling curve with a large enough effect; inconclusive = small, poorly fitted or top-dose-only effect; inactive = no such curve, though single readings can be large or run the other way; note: the source files actives as falling curves though it sought activators and does not explain the sign; nearly all actives have a fitted effect of over 65% in size
Target sequence (P80244 whole entry, looked up): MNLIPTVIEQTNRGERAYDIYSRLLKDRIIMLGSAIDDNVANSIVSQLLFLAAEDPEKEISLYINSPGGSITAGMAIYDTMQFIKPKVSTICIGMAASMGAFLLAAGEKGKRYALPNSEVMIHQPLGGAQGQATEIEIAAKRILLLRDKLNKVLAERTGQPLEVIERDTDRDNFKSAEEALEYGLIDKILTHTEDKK
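Purified B. subtilis ClpP, 10 microg/mL final in Tris/HCl pH8 with KCl, BSA, glycerol and Tween-20, cleaved an Abz/nitrotyrosine-quenched decapeptide. Fluorescence (ex 320, em 430) was read at 0 and 20 min at room temperature. Delta was normalized to 5.8 microM ADEP and DMSO/no-enzyme controls.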
DT40 TDP1 no CPT: qHTS for Inhibitors of human tyrosyl-DNA phosphodiesterase 1 (TDP1): qHTS in cells in absence of CPT; DT40 Tdp1-/- hTDP1 cells, no CPT, ATP luminescence, 48 h; Potency, µM (titrated, usually from 46.2 µM), actives largely listed as inhibitors; 420,000 tested, 15% active; AID 686978, 2013; note: nearly all actives have a fitted effect of over 55% in size
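Cells were dispensed at 400 per well, compounds added by pin tool, plates incubated ≥48 hr at 37 °C, then CellTiter-Glo added for 30 min at room temperature before luminescence reading. Line: DT40 Tdp1-/- complemented with hTDP1; camptothecin omitted.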
TDP1 inh: qHTS Assay for Inhibitors of Tyrosyl-DNA Phosphodiesterase (TDP1) | recombinant TDP1, AlphaScreen DNA substrate cleavage | Potency, µM (series often up to 130 µM), usual class: inhibitors | 350,000 tested, 0.28% active; note: nearly all actives have a fitted effect of over 40% in size
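E. coli-derived human Tdp1, 1 nM final. Cpd preinc 15 min RT; substrate 15 nM final, 5 min RT; AS bead mix 10 ug/ml final, 10 min RT. Signal loss = tyrosine-FITC cleavage. No-enzyme wells = max signal.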
DT40 TDP1 CPT: qHTS for Inhibitors of human tyrosyl-DNA phosphodiesterase 1 (TDP1): qHTS in cells in presence of CPT; chicken DT40 Tdp1-/-;hTDP1 cells + 20 nM CPT, ATP luminescence, 48 h; Potency, µM (top dose mostly 46.2 µM), actives largely listed as inhibitors; 420,000 tested, 12% active; AID 686979, 2013; note: nearly all actives have a fitted effect of over 55% in size
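Chicken DT40 Tdp1-/- cells stably complemented with human TDP1 were seeded at 400 cells/well in medium containing 20 nM camptothecin, exposed to pin-transferred compounds, and grown at 37 °C for at least 48 hr. Viability was read as ATP luminescence.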
Numbers stand for hits; [ ] = another dose, or the depositor's remark. Unless noted, calls come from the whole dose curve; as a rule, active = well fitted curve in the direction sought with a large enough effect; inconclusive = small, poorly fitted or top-dose-only effect, or another doubt; inactive = no such curve, though single readings can be large; an effect the other way counts as inactive or inconclusive.

`COc1nccnc1NS(=O)(=O)c1ccc(NC(=O)c2cccc(C)c2)cc1` gave DT40 TDP1 no CPT inactive, TDP1 inh inactive and DT40 TDP1 CPT inactive.
Screening O=C1CC2c3ccccc3C1C1C(=O)N(Cc3ccccc3)C(=O)C21 (centres undefined) returned DT40 TDP1 no CPT inactive, TDP1 inh inactive and DT40 TDP1 CPT inactive.
For CC(C)c1ccc(N(CC(=O)NC2CCCC2)C(=O)CCC(=O)Nc2nccs2)cc1 the results were DT40 TDP1 no CPT inactive, TDP1 inh inactive and DT40 TDP1 CPT inactive.
`COc1ccc(CCNC(=O)Nc2ccc3nc([C@@H]4O[C@H](CO)[C@@H](O)[C@H](O)[C@H]4O)[nH]c3c2)cc1Br` gave ClpP mod inactive, DT40 TDP1 no CPT inactive and DT40 TDP1 CPT inactive.
For O=[N+]([O-])c1ccc(-c2c(-c3ccccc3)ncc3ccc(F)cc23)cc1 the results were ClpP mod inactive, DT40 TDP1 no CPT inconclusive, TDP1 inh inactive and DT40 TDP1 CPT inconclusive.
`CCc1nc2ccccc2c(C(=O)OCC(=O)Nc2ccc(S(=O)(=O)N3CCOCC3)cc2)c1C` gave ClpP mod inactive, DT40 TDP1 no CPT inconclusive, TDP1 inh inactive and DT40 TDP1 CPT 14.1µM.
`COc1ccc(NC(=O)CN2C(=O)NC3(CCCCCC3)C2=O)cc1Cl` gave ClpP mod inactive, DT40 TDP1 no CPT inconclusive, TDP1 inh inactive and DT40 TDP1 CPT inconclusive.
O=C(COC(=O)CSc1ccc([N+](=O)[O-])cc1)NCc1cccs1 was read as ClpP mod inactive, DT40 TDP1 no CPT inactive and DT40 TDP1 CPT inactive.
`O=C(CSc1c2c(nc3cc(Cl)ccc13)CCCC2)NCc1ccccc1Cl` gave ClpP mod inactive, DT40 TDP1 no CPT 14.6µM, TDP1 inh inactive and DT40 TDP1 CPT 18.4µM.
For CC(=O)N1CCc2cc(S(=O)(=O)NCCC3=CCCCC3)ccc21 the results were ClpP mod inactive, DT40 TDP1 no CPT 2.6µM and DT40 TDP1 CPT 9.2µM.
O=C(CSC1=Nc2ccccc2N=C(c2ccc(F)cc2)C1)Nc1cccc(C(F)(F)F)c1 was read as ClpP mod inactive, DT40 TDP1 no CPT 23.1µM, TDP1 inh inactive and DT40 TDP1 CPT inconclusive.
For O=C(N/N=C/c1ccc2c(c1)OCO2)c1ccc(NC(=O)c2ccccc2Cl)cc1 the results were ClpP mod inactive, DT40 TDP1 no CPT inconclusive, TDP1 inh inactive and DT40 TDP1 CPT inactive.
`CCn1c2ccccc2c2cc(CN3CCN(Cc4cc(OC)c(O)c(OC)c4)CC3)ccc21` gave ClpP mod inactive, DT40 TDP1 no CPT 10µM, TDP1 inh inactive[12.3 µM] and DT40 TDP1 CPT 10µM.
CC(C)(C)c1ccc(-c2nc(NC(=O)CSc3ncnc4sc5c(c34)CCCC5)ns2)cc1 was read as ClpP mod inactive, DT40 TDP1 no CPT 4.11µM, TDP1 inh inactive and DT40 TDP1 CPT inconclusive.
Screening Cc1ccc(Cn2c(SCCN3CCCCC3)nc3c2c(=O)n(C)c(=O)n3C)cc1 returned ClpP mod inactive, DT40 TDP1 no CPT 15µM, TDP1 inh inactive and DT40 TDP1 CPT inconclusive.
Screening COc1cc2c(cc1OC)CN(C(=O)c1ccc(OC)c([N+](=O)[O-])c1)CC2 returned ClpP mod inactive, DT40 TDP1 no CPT inconclusive, TDP1 inh inactive and DT40 TDP1 CPT inactive.
For Cc1cccc(/C(N)=N/OC(=O)N2c3ccccc3Sc3ccccc32)c1 the results were ClpP mod inactive, DT40 TDP1 no CPT 21µM, TDP1 inh inactive and DT40 TDP1 CPT inconclusive.
For O=C(Cn1c(-c2cccs2)cc2ccccc21)NCCCN1CCN(c2ccc(F)cc2)CC1 the results were ClpP mod 32µM, DT40 TDP1 no CPT 23µM, TDP1 inh inactive and DT40 TDP1 CPT 23µM.
CC(C)Cn1c(N2CCN(CC(=O)Nc3ccc(Cl)cc3)CC2)nc2ccccc21 was read as DT40 TDP1 no CPT 21µM, TDP1 inh inactive and DT40 TDP1 CPT inconclusive.
For CN1CCN(C(=O)OC2CC3CC2[C@H]2CCCCN2C3=O)CC1 (some centres undefined) the results were ClpP mod inactive, DT40 TDP1 no CPT inactive and DT40 TDP1 CPT inactive.
Screening COc1ccc(-c2cc(C)no2)cc1S(=O)(=O)N1CCc2ccccc21 returned ClpP mod inactive, DT40 TDP1 no CPT inconclusive, TDP1 inh inactive and DT40 TDP1 CPT inconclusive.
O=C(c1ccccc1)N(Cc1nc2ccccc2c(=O)[nH]1)C1CCCCC1 was read as DT40 TDP1 no CPT inconclusive, TDP1 inh inactive and DT40 TDP1 CPT inconclusive.
CCOC(=O)Cc1csc(NC(=O)c2c(O)c3c(n(CC(C)C)c2=O)CCCC3)n1 was read as DT40 TDP1 no CPT inconclusive, TDP1 inh inactive and DT40 TDP1 CPT 21µM.
Screening COc1ccc(CCNC(=O)c2cc(S(=O)(=O)N(C)c3ccccc3)ccc2Cl)cc1 returned ClpP mod inactive, DT40 TDP1 no CPT 7.3µM, TDP1 inh inactive and DT40 TDP1 CPT 18µM.
`N#Cc1ccccc1CSCCNC(=O)Cc1c(F)cccc1Cl` gave ClpP mod inactive, DT40 TDP1 no CPT inactive, TDP1 inh inactive and DT40 TDP1 CPT inactive.
CCn1c2ccccc2c2cc(CN3CCN(Cc4cc(OC)ccc4O)CC3)ccc21 was read as DT40 TDP1 no CPT inconclusive, TDP1 inh inactive and DT40 TDP1 CPT 26µM.
Screening O=C1/C(=C/c2cccnc2)SC(=S)N1NS(=O)(=O)c1ccccc1 returned ClpP mod inactive, DT40 TDP1 no CPT inactive and DT40 TDP1 CPT inactive.
CC(Oc1ccc(O)cc1)(P(=O)(O)O)P(=O)(O)O was read as DT40 TDP1 no CPT inactive, TDP1 inh inactive and DT40 TDP1 CPT inactive.
For CN1CCN(CCc2ccc(Cl)c(Cl)c2)CC1 the results were DT40 TDP1 no CPT 30µM, TDP1 inh inactive and DT40 TDP1 CPT inconclusive.
Screening C=CCn1c(N)c(C(=O)Nc2ccccc2)c2nc3ccccc3nc21 returned ClpP mod inconclusive, DT40 TDP1 no CPT inconclusive, TDP1 inh inactive and DT40 TDP1 CPT inactive.

Source: PubChem BioAssay (National Center for Advancing Translational Sciences (NCATS))
